Screens from PubChem.
Sampled rows, rich in hits. Any-hit rate of the full collection: about 31%.
PLAP activator: PLAP enzyme activators, biochemical, luminescence, HTS; purified PLAP enzyme, luminescent substrate read-out; hits give high values; Alkaline phosphatase, placental type (Homo sapiens), P05187; activation fold at 20 µM; hit rate 1.2% among 96,000; in the data active means activation fold above about 2
CYP2C19 inh: blockers of cytochrome P450 2C19 activity – biochemical, luminescence, ADME assay, primary screen; P33261; inhibition, % at 5 µM; hit rate 21% among 96,000; CYP2C19 Supersomes, luciferin-H EGE luminescence, 30 min;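 active means CYP2C19 inhibition above a set limit at 5 µM in the primary screen, cut at about 50% in these data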;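 further: plate controls were negative control wells for no effect and 2.5 mM tranylcypromine positive control for full effect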
Target sequence (P33261 whole entry, looked up): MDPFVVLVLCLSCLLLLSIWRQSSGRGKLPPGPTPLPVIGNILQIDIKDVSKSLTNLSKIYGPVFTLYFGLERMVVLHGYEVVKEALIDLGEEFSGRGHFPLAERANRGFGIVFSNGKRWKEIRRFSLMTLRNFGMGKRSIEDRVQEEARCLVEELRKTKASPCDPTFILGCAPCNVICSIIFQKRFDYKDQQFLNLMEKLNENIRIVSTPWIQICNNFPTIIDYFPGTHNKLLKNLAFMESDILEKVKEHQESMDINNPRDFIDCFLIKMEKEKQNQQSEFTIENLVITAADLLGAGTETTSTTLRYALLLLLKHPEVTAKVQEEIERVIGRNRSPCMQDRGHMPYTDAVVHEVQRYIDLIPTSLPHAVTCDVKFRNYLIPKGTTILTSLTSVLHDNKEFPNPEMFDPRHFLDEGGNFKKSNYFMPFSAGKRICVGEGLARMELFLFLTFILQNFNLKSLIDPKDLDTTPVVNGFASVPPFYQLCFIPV
CYP2C9 inh: blockers of cytochrome P450 2C9 activity – biochemical, luminescence, ADME assay, primary screen; CYP2C9 Supersomes, luciferin-H conversion; inhibition, % at 5 µM; hit rate 20% among 96,000; AID 777, 2007;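 active means blocking of liver enzyme CYP2C9 beyond about 50% at 5 µM, limit read from the data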
CYP2C19 act: human CYP2C19 activators, primary screen, biochemical, luminescence; 96,000 tested, under 10 active; recombinant CYP2C19, luciferin-H EGE luminescence; hits give high values; 0 = fully inhibited enzyme, 1 = untreated enzyme; activation factor at 5 µM;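 active means activation factor of at least 2 at 5 µM in the primary screen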;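 further: 0 = wells with 2.5 mM tranylcypromine and 1 = vehicle-only wells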
CYP2C9 activ: human CYP2C9 activators, primary screen, biochemical, luminescence; Cytochrome P450 2C9 (Homo sapiens), P11712; recombinant CYP2C9, luciferin-H conversion; hits give high values; factor 1 = untreated enzyme, 0 = blocked; activation factor at 5 µM; hit rate 1.4% among 96,000;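 active means activation factor of 2 or more for CYP2C9 at a 5 µM dose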;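 further: 0 = sulfaphenazole-blocked wells and 1 = vehicle-only wells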
* marks the source's active call; other numbers are inactive results.

What do the screens show for `CCc1ccc(NS(=O)(=O)c2cc(OC)ccc2OC)cc1`?
PLAP activator: 1; CYP2C19 inh: 53.7*; CYP2C9 inh: 68.5*; CYP2C19 act: 0.5; CYP2C9 activ: 0.3

Results for Nc1nc(Br)c2c(F)cccc2c1-c1ccc(F)cc1 ?
PLAP activator: 1; CYP2C19 inh: 16.8; CYP2C9 inh: 29.0; CYP2C19 act: 0.8; CYP2C9 activ: 0.7

Results for O=c1n(-c2ccccc2)c(=O)n(Cc2ccccn2)n1Cc1ccccn1 ?
PLAP activator: 0.8; CYP2C19 inh: -4.8; CYP2C9 inh: -15.2; CYP2C19 act: 1; CYP2C9 activ: 1.2

What do the screens show for `COc1ccc(-c2cc(C(=O)NCc3cccnc3)no2)cc1`?
PLAP activator: 1; CYP2C19 inh: 20.5; CYP2C9 inh: 57.5*; CYP2C19 act: 0.8; CYP2C9 activ: 0.4

How did Cc1nn(C(=O)N2CCCCC2)c(C)c1CN1C(=O)c2ccccc2C1=O do in these assays?
PLAP activator: 1.4; CYP2C19 inh: 68.7*; CYP2C9 inh: 61.2*; CYP2C19 act: 0.3; CYP2C9 activ: 0.4

How did CC1CCCN(C(=O)CSc2nnc(-c3c[nH]c4ccccc34)o2)C1 (stereo not drawn) do in these assays?
PLAP activator: 1.2; CYP2C19 inh: 71.3*; CYP2C9 inh: -31.4; CYP2C19 act: 0.3; CYP2C9 activ: 1.3

What do the screens show for `C/C(CCC12CC3CC(CC(C3)C1)C2)=N\NC(N)=S`?
PLAP activator: 0.9; CYP2C19 inh: -15.3; CYP2C9 inh: 7.9; CYP2C19 act: 1.2; CYP2C9 activ: 0.9

How did COCC(=O)N(Cc1cc2ccc(C)cc2[nH]c1=O)c1ccc(OC)cc1 do in these assays?
PLAP activator: 1; CYP2C19 inh: 2.0; CYP2C9 inh: 0.7; CYP2C19 act: 1; CYP2C9 activ: 1

Results for CN(C)S(=O)(=O)c1cc(S(=O)(=O)N(C)C)c(Cl)cc1N ?
PLAP activator: 1.1; CYP2C19 inh: 33.4; CYP2C9 inh: 17.2; CYP2C19 act: 0.7; CYP2C9 activ: 0.8

What do the screens show for `COC(=O)c1cc(NCc2ccccc2F)ccc1N1CCOCC1`?
PLAP activator: 1.5; CYP2C19 inh: 86.9*; CYP2C9 inh: 54.9*; CYP2C19 act: 0.1; CYP2C9 activ: 0.5

Results for Cc1nc(N2CCN(Cc3ccc4c(c3)OCO4)CC2)nc2c1C(=O)CC(c1ccco1)C2 (stereo not drawn) ?
PLAP activator: 1.6; CYP2C19 inh: 73.2*; CYP2C9 inh: 88.5*; CYP2C19 act: 0.3; CYP2C9 activ: 0.1

How did Cc1cc(Nc2ccc(F)cc2Cl)n2ncnc2n1 do in these assays?
PLAP activator: 1.7; CYP2C19 inh: -20.7; CYP2C9 inh: -3.9; CYP2C19 act: 1.2; CYP2C9 activ: 1

What do the screens show for `COc1ccc(NC(=O)c2ccccc2NC(=O)NC2CCCCC2)cc1`?
PLAP activator: 0.9; CYP2C19 inh: 20.8; CYP2C9 inh: 21.3; CYP2C19 act: 0.8; CYP2C9 activ: 0.8

How did Cc1ccc2nc(SCC(=O)N3c4ccccc4CC3C)c(C)cc2c1 (stereo not drawn) do in these assays?
PLAP activator: 0.9; CYP2C19 inh: 37.6; CYP2C9 inh: 67.3*; CYP2C19 act: 0.6; CYP2C9 activ: 0.3

What do the screens show for `CCOC(=O)CSc1nc2ccccc2n1C(=O)OCC`?
PLAP activator: 0.9; CYP2C19 inh: 42.3; CYP2C9 inh: 34.9; CYP2C19 act: 0.6; CYP2C9 activ: 0.7

Results for O=S(=O)(Nc1nccs1)c1ccc(Cl)cc1 ?
PLAP activator: 0.9; CYP2C19 inh: 21.0; CYP2C9 inh: 50.2*; CYP2C19 act: 0.8; CYP2C9 activ: 0.5

What do the screens show for `CC(C)(C)C1=C(C#N)C(c2ccc3c(c2)OCO3)C(C#N)=C(N)O1` (stereo not drawn)?
PLAP activator: 1; CYP2C19 inh: 88.6*; CYP2C9 inh: 89.7*; CYP2C19 act: 0.1; CYP2C9 activ: 0.1

How did CC1CCN(C(=O)CCc2nc3cc(S(=O)(=O)N(C)C)ccc3n2C)CC1 do in these assays?
PLAP activator: 1; CYP2C19 inh: 9.9; CYP2C9 inh: 10.6; CYP2C19 act: 0.9; CYP2C9 activ: 0.9

What do the screens show for `Clc1cccc(Cl)c1CON/C=N/c1ncnc2sccc12`?
PLAP activator: 0.9; CYP2C19 inh: 16.1; CYP2C9 inh: 2.8; CYP2C19 act: 0.8; CYP2C9 activ: 1

How did OC1(c2cccc(C(F)(F)F)c2)CCN(c2ncnc3c2[nH]c2ccc(F)cc23)CC1 do in these assays?
PLAP activator: 1.4; CYP2C19 inh: 71.0*; CYP2C9 inh: 85.2*; CYP2C19 act: 0.3; CYP2C9 activ: 0.1

What do the screens show for `Cc1ccccc1-c1nnc(-c2ccccc2)o1`?
PLAP activator: 1; CYP2C19 inh: 43.9; CYP2C9 inh: 37.9; CYP2C19 act: 0.6; CYP2C9 activ: 0.6

What do the screens show for `CCCCOc1ccc(S(=O)(=O)Nc2cccnc2)cc1`?
PLAP activator: 1.1; CYP2C19 inh: 60.7*; CYP2C9 inh: 88.7*; CYP2C19 act: 0.4; CYP2C9 activ: 0.1

What do the screens show for `Cc1cc(C)nc(SCC(=O)Nn2cnnc2)n1`?
PLAP activator: 1; CYP2C19 inh: 1.8; CYP2C9 inh: 16.5; CYP2C19 act: 1; CYP2C9 activ: 0.8

How did CCCCOc1ccccc1-c1cc(C(=O)O)[nH]n1 do in these assays?
PLAP activator: 1.3; CYP2C19 inh: -12.2; CYP2C9 inh: -0.3; CYP2C19 act: 1.1; CYP2C9 activ: 1

How did Cc1nc(-c2cccc(S(=O)(=O)N3CCCCCC3)c2)cs1 do in these assays?
PLAP activator: 1.3; CYP2C19 inh: 94.7*; CYP2C9 inh: 66.5*; CYP2C19 act: 0.1; CYP2C9 activ: 0.3

How did COc1ccc(CCC(=O)Nc2nc3c(s2)CN(C)CC3)cc1OC do in these assays?
PLAP activator: 1.1; CYP2C19 inh: 18.9; CYP2C9 inh: 9.2; CYP2C19 act: 0.8; CYP2C9 activ: 0.9

How did CC1(C)Cc2c(ccc3ccccc23)/C(=C/C#N)N1 do in these assays?
PLAP activator: 0.9; CYP2C19 inh: -1.3; CYP2C9 inh: 0.4; CYP2C19 act: 1; CYP2C9 activ: 1

Results for COc1ccc(NC(=O)CSc2nc(N3CCCCC3)nc(N3CCCCC3)n2)cc1 ?
PLAP activator: 0.9; CYP2C19 inh: -9.2; CYP2C9 inh: -7.7; CYP2C19 act: 1.1; CYP2C9 activ: 1.1

What do the screens show for `CCCn1nnc(NC(=O)c2ccc(OCC)c(Cl)c2)n1`?
PLAP activator: 1.1; CYP2C19 inh: 40.9; CYP2C9 inh: -13.4; CYP2C19 act: 0.6; CYP2C9 activ: 1.1

What do the screens show for `CCSc1nnc(NC(=O)CSc2nnc(-c3c[nH]c4ccccc34)n2C)s1`?
PLAP activator: 1.2; CYP2C19 inh: 30.0; CYP2C9 inh: 75.5*; CYP2C19 act: 0.7; CYP2C9 activ: 0.2
